# High-throughput results: PubChem BioAssay, National Center for Advancing Translational Sciences (NCATS)
# Compounds with a hit are over-represented: about 6.9% of the library has one in this group of screens.
# PLK1 PBD block = qHTS for Inhibitors of PLK1-PDB (polo-like kinase 1 - polo-box domain): Primary Screen. Serine/threonine-protein kinase PLK1 (Homo sapiens), P53350. Plk1 PBD binding of FITC phosphopeptide, fluorescence polarization. Potency, µM, for the others: max response, negative = inhibition, actives largely listed as inhibitors. 360,000 compounds, 2.8% hits. AID 720504, 2013; note: series mostly up to about 57 µM; % is set by controls: 0 for no effect and ±100 for the full control effect; nearly all actives have a fitted effect of over 65% in size
# Target sequence (P53350 whole entry, looked up, the tested form may be a part): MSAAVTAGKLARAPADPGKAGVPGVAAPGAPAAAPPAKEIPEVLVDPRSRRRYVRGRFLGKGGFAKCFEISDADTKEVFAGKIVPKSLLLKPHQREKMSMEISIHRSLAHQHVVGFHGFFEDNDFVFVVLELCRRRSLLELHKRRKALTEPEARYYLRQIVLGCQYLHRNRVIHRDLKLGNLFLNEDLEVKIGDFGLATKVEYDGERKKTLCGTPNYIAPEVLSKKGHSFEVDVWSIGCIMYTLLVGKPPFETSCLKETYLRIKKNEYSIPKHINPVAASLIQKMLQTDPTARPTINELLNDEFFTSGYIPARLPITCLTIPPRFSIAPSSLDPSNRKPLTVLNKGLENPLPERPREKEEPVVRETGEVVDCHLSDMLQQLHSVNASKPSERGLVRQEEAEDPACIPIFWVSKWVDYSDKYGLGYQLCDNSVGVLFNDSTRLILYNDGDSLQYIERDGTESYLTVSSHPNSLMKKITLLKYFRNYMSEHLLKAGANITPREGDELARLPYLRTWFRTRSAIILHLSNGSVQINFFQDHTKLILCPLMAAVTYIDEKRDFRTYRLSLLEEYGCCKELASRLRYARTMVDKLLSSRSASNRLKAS
# VDR inhibitor = Inhibitors of the vitamin D receptor (VDR): qHTS; VDR-SRC2-3 peptide fluorescence polarization, 2 h; 400,000 compounds, 0.93% hits; Vitamin D3 receptor (Homo sapiens), P11473; Potency, µM, inactives show max response, negative = inhibition, most hits filed as inhibitors; note: % is set by controls: 0 for no effect and ±100 for the full control effect
#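 The screen uses fluorescence polarization to detect compounds that interfere with recruitment of the SRC2-3 coactivator peptide to VDR; plates are read after 2 h at room temperature.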
# L3MBTL1 inh-1 = qHTS Assay for the Inhibitors of L3MBTL1. Lethal(3)malignant brain tumor-like protein 1 (Homo sapiens), Q9Y468. AlphaScreen L3MBTL1–H3K9me1 peptide binding. Potency, µM (series often up to 57.1 µM), without a hit: top-dose activity, negative = inhibition, hits mostly inhibitors. 230,000 compounds, 0.66% hits. AID 485360, 2010; note: % is set by controls: 0 for no effect and ±100 for the full control effect; nearly all actives have a fitted effect of over 60% in size
#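 Read-out is AlphaScreen signal from streptavidin donor and nickel chelate acceptor beads (10 ug/mL final each) bridging L3MBTL1 (50 nM) and biotinylated K9-monomethylated H3(1-15) peptide (75 nM), after 30 min compound exposure at room temperature.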
# BAZ2B inh = qHTS Assay for Inhibitors of BAZ2B; 360,000 compounds, 4.4% hits; Bromodomain adjacent to zinc finger domain protein 2B (Homo sapiens), Q9UIF8; AID 504333, 2011; AlphaScreen BAZ2B-H3K14Ac peptide displacement; Potency, µM (titrated, usually from 114 µM), without a hit: top-dose activity change, negative = inhibition, most hits filed as inhibitors; note: % is set by controls: 0 for no effect and ±100 for the full control effect; nearly all actives have a fitted effect of over 60% in size
#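 AlphaScreen luminescence quantifies BAZ2B engagement of H3K14Ac peptide; the protein and biotinylated peptide are both at 50 nM final, buffer PBS pH 7.4 with 0.01% Tween-20, all steps at room temperature.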
# HP1b binding inh = HTS for Inhibitors of HP1-beta Chromodomain Interactions with Methylated Histone Tails | Potency, µM (doses to about 114 µM), without a hit: top-dose activity change, negative = inhibition, hits mostly inhibitors | Chromobox protein homolog 1 (Homo sapiens), P83916 | AlphaScreen HP1-beta / biotin-H3K9me3 peptide binding | 390,000 compounds, 0.56% hits; note: nearly all actives have a fitted effect of over 70% in size
#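 Compound inhibition of the preformed complex between 50 nM HP1-beta and 50 nM biotinylated H3K9me3 peptide was read by AlphaScreen. Buffer was PBS pH 7.4 with 0.01% Tween-20. Incubations ran 30 min at room temperature, with 10 ug/mL donor/acceptor beads.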
# JMJD2A Tudor = qHTS Assay for Inhibitors of JMJD2A-Tudor Domain; Lysine-specific demethylase 4A (Homo sapiens), O75164; AlphaScreen JMJD2A-Tudor / H3K4me3 peptide binding; Potency, µM (doses to about 114 µM), without a hit: top-dose activity change, negative = inhibition, most hits filed as inhibitors; 390,000 compounds, 4.4% hits; note: % is set by controls: 0 for no effect and ±100 for the full control effect; nearly all actives have a fitted effect of over 50% in size
# L3MBTL1 inh-2 = qHTS Assay for the Inhibitors of L3MBTL1: Hit Validation; Potency, µM, most hits filed as inhibitors; shares compounds with L3MBTL1 inh-1; L3MBTL1 methyl-lysine binding inhibition, biochemical qHTS; 500 compounds, 91% hits; AID 540279, 2011; note: nearly all actives have a fitted effect of over 70% in size
# AlphaScreen ctr2 = qHTS Assay for the Inhibitors of L3MBTL1: Hit Validationin AlphaScreen Counterscreen; AlphaScreen counterscreen, signal inhibition; shares compounds with L3MBTL1 inh-1; AID 602224, 2012; 500 tested, under 10 active; Potency, µM (doses to about 57.1 µM), for inactives: at the top dose activity change, negative = inhibition, actives largely listed as inhibitors; note: 0% is about no effect
# * = called active by the depositor; ? = inconclusive; / = no result given; [ ] = remark or other dose. Calls come from the whole dose curve; as a rule, active = well fitted curve in the direction sought with a large enough effect; inconclusive = small, poorly fitted or top-dose-only effect, or another doubt; inactive = no such curve, though single readings can be large; an effect the other way counts as inactive or inconclusive. Potency is the fitted concentration of half-maximal effect.
SMILES,PLK1 PBD block,VDR inhibitor,L3MBTL1 inh-1,BAZ2B inh,HP1b binding inh,JMJD2A Tudor,L3MBTL1 inh-2,AlphaScreen ctr2
COc1ccc(NC(=O)CN(C)C(=O)c2cc3c(s2)CCC3)cc1,7.5µM*,4%,3.2µM*,6.3µM*,13µM*,14µM*,0.75*,5%
CCOc1ccc(S(=O)(=O)N(C(=O)c2ccncc2)c2ccc3oc(C)c(C(=O)OC)c3c2)cc1,/,-16%,/,-22%,14%,-17%,/,/
COc1cnc(-c2ccccn2)nc1N(C)C,0%,-1%,4µM*,4.5µM*,39%,22µM*,6.7*,-81%
COc1cc(C(=O)NCC(=O)NC(C)c2ccc(-n3ccnc3)cc2)cc(OC)c1OC (stereo not drawn),-7%,-17%,0%,7%,2%,-8%,/,/
COc1cccc(CNC(=O)Cc2c(C)c3c(cc(C)c4c(C)c(C)oc43)oc2=O)c1,/,9%,/,-8%,44%,-15%,/,/
O=C(O)/C=C\C(=O)Nc1ccc(N2CCN(c3ccc(Cl)c(Cl)c3)CC2)cc1,?,?,25µM*,32µM*,?,40µM*,13*,?
O=C(CN(CC1CCCO1)C(=O)CNS(=O)(=O)c1ccc(Cl)cc1)NCc1ccc(F)cc1 (stereo not drawn),-5%,-2%,/,-2%,18%,-8%,/,/
O=C(CSc1nnc(COc2ccccc2Cl)o1)NC(=O)NCc1ccco1,-19%,12%,14µM*,40µM*,?,?,12*,-8%
Cc1sc2c(c1C)c(=O)n(CCc1ccccc1)c(=O)n2Cc1cccc(F)c1,/,-17%,/,?,12%,15%,/,/
O=C(/C=C/c1ccc(O)c(O)c1)OC1C(O)CC(OC(=O)/C=C/c2ccc(O)c(O)c2)(C(=O)O)CC1O (stereo not drawn),1%,-16%,1µM*,-10%,30%,22µM*,0.075*,7%
C[C@H](CO)N1C[C@H](C)[C@@H](CN(C)C(=O)NC2CCCCC2)Oc2ccc(NC(=O)C3CC3)cc2C1=O,-24%,-4%,/,/,35%,-6%,/,/
COc1cc2oc(=O)cc(CN3CCN(C(C)=O)CC3)c2cc1Cl,-14%,/,/,/,/,/,/,/
O=C(O)c1cc(-c2ccco2)nc2ccccc12,?,79µM*,22µM*,?,45µM*,25µM*,3*,-5%
O=[S+]([O-])(c1ccc2ncsc2c1)N1CCN([S+](=O)([O-])c2c(F)cccc2F)CC1,/,/,/,/,/,-12%,/,/
Cc1c(C)c2cc3c(C)coc3cc2oc1=O,-5%,12%,/,-3%,24%,0%,/,/
CC1=NOC(=O)/C1=C\c1ccc(-c2ccc(Cl)c(C(=O)O)c2)o1,2.1µM*,?,20µM*,79µM*,?,79µM*,2.7*,-21%
O=C(COC(=O)c1ccccc1Br)Nc1ccccc1F,-6%,-6%,/,2%,37%,0%,/,/
O=C(Nc1cccc(C(F)(F)F)c1)c1cncs1,4%,-22%,/,6%,55%,12%,/,/
O=C(Nc1nc2ccc(F)cc2s1)C1CCN(S(=O)(=O)c2cc([N+](=O)[O-])ccc2Cl)CC1,-21%,23%,28µM*,?,-8%,?,6.7*,?
O=C(c1cccn1-c1nnc(N2CCCC2)s1)N1CCN(c2ccccc2)CC1,/,2%,/,-9%,17%,-13%,/,/
O=C(COC(=O)c1cccnc1Cl)NCCCc1ccccc1,0%,6%,5%,12%,28%,-12%,/,/
Cc1ccccc1N=C1NC(=O)/C(=C/c2cccn2-c2cccc(C(=O)O)c2)S1,17µM*,-12%,40µM*,40µM*,?,50µM*,4.2*,-21%
N#Cc1nc(-c2ccc(F)cc2)oc1NCCCn1ccnc1,/,/,/,-28%,/,/,/,/
Cc1nnc(NC(=O)C2CCN(S(=O)(=O)c3ccc(F)c(Cl)c3)CC2)o1,-12%,9%,35µM*,32µM*,34%,3.5µM*,?,-6%
CCOC(=O)C(C)Sc1nc(-c2ccccn2)ncc1OC (stereo not drawn),?,8%,25µM*,3.2µM*,9%,-17%[11.4 µM],27*,?
SMILES,PLK1 PBD block,VDR inhibitor,L3MBTL1 inh-1,BAZ2B inh,HP1b binding inh,JMJD2A Tudor,L3MBTL1 inh-2,AlphaScreen ctr2
O=C(CSc1cn(CCNC(=O)c2ccccc2F)c2ccccc12)Nc1ccc(F)cc1,/,1%,/,-14%,42%,4%,/,/
O=C(CSc1nnc(-c2ccco2)o1)c1ccc[nH]1,-26%,33%,28µM*,45µM*,6%,-26%,19*,1%
O=C(N/N=C/c1cccn1-c1ccc(O)cc1)c1cccc2ccccc12,-9%,-12%,/,-23%,33%,-22%,/,/
O=S(=O)(NCCS(=O)(=O)N1CCN(c2ccccc2)CC1)c1ccc(Br)cc1,/,3%,/,-7%,19%[57 µM],-11%,/,/
Cc1cccc(/C=C(\C(=O)O)c2ccc(S(=O)(=O)N3CCCC3)s2)c1,-29%,-16%,28µM*,/,-10%,?,5.3*,3%
COc1ccc(NC(=O)Cn2ncc(Cl)c(Cl)c2=O)cc1S(=O)(=O)N1CCOCC1,?,-6%,14µM*,?,-1%,-26%,12*,23%
Cc1ccc(/C=C/C(=O)N2CCN(Cc3ccccc3)CC2)o1,-16%,-8%,-9%,?,-19%,-24%,/,/
COc1ccc(/C=N/NC(=O)CN2CCN(Cc3ccccc3)CC2)cc1Br,-7%,24%,-15%,-21%,-8%,-21%,/,/
CCOc1ccccc1-n1nnnc1SCC(=O)NC(=O)NCc1ccco1,-5%,17%,25µM*,50µM*,-1%,?,21*,0%
COc1cccc(CNC(=O)CN2c3cccc4cccc(c34)S2(=O)=O)c1,-6%,-10%,32µM*,50µM*,3%,?,27*,7%
